Measured values as given in PubChem BioAssay AID485272 (The Scripps Research Institute Molecular Screening Center, 2010).
The whole screen tested about 330,000 compounds, of which about 1,300 (0.39%) were called active. The sample as a whole holds a higher share of actives than the screen did. Values without a mark were called inactive.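 The calls were made as follows: active = percent inhibition above a cutoff equal to the mean of all tested compounds plus 3 SD (cut at about 15% in these data); inactive = the rest.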

Each compound was assayed against Protein-arginine deiminase type-4 (Homo sapiens) (UniProt Q9UM07) (assay: protein arginine deiminase 4 enzyme blockade – biochemical, fluorescence polarization, 1536-well format, primary screen (AID 485272;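 also: 0% = PAD4 with RCA probe and DMSO and 100% = probe without PAD4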)). Conditions: recombinant PAD4, RCA probe fluorescence polarization; at 6.36 µM; stronger effect = higher value.
Protein-arginine deiminase type-4 (Homo sapiens), sequence (Q9UM07 whole entry, looked up): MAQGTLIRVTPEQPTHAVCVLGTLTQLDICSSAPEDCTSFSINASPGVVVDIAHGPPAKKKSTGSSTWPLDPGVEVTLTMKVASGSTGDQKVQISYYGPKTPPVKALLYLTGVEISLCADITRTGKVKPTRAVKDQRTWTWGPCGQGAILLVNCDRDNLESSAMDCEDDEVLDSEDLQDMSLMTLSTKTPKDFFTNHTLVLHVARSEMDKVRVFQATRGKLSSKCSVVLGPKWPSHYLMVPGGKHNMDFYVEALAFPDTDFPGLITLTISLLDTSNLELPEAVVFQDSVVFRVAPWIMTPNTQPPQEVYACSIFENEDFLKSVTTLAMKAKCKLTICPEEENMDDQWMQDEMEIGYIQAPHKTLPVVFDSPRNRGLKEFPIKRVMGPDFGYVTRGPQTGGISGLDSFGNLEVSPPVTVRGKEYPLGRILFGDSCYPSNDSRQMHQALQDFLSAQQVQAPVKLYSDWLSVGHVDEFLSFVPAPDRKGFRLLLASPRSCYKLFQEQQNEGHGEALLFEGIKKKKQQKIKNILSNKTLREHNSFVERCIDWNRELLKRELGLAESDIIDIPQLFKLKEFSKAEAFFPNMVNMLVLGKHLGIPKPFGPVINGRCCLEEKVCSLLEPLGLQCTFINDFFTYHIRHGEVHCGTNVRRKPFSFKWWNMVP

| SMILES | inhibition |
| --- | --- |
| C/C(=N\NC(=O)c1ccoc1C)c1ccccc1O | -6.31% |
| CC(=O)c1cccc(-n2nnnc2SCC(=O)NNC(=O)C2CCCCC2)c1 | 0.09% |
| O=C(c1ccc(F)c(S(=O)(=O)N2CCOCC2)c1)N(CCc1ccccc1)Cc1ccccc1 | -3.27% |
| CN(C(=O)CN1C(=O)CCSc2ccc(S(=O)(=O)N3CCCC3)cc21)c1ccccc1 | -3.61% |
| O=C(NNC(=O)c1cccc(S(=O)(=O)Nc2ccc(Cl)cc2)c1)c1ccc(=O)[nH]c1 | 0.33% |
| CC(C)C(C)(C#N)NC(=O)CSc1nncn1-c1ccccc1 (stereo not drawn) | -0.3% |
| CCOC(=O)CN(C(=O)COc1nc(C)cc(C)c1C#N)c1ccc(Cl)cc1 | 5.17% |
| CC(C)C(=O)NC(=S)Nc1ccccc1F | 5.01% |
| O=C1CCN(Cc2ccc([N+](=O)[O-])cc2)CCN1[C@H](CO)Cc1ccccc1 | -1.9% |
| COC(=O)C1=C(C)NC(=S)NC1c1ccc(OCC(=O)N2CC(C)OC(C)C2)c(OC)c1 (stereo not drawn) | -1.31% |
| CCCCNC(=S)NNC(=O)c1cc(C)on1 | -2.6% |
| CCc1ccc(NC(=O)NC(C)c2ccc3c(c2)OCO3)cc1 (stereo not drawn) | -1.12% |
| CC(C)=C1C2CCC1C1C(=O)N(NC(=O)c3ccco3)C(=O)C21 (stereo not drawn) | -4.39% |
| COc1ccccc1C1C(C#N)=C(N)Oc2c1c(-c1ccccc1)nn2-c1ccccc1 (stereo not drawn) | 33.4% (active) |
| Cn1cccc1/C=C1\SC(=S)N(NC(=O)c2ccc(Cl)cc2)C1=O | -18.5% |
| Cc1nn(-c2ccccc2)c(C)c1NC(=O)COC(=O)c1cc(Cl)ccc1O | 2.71% |
| O=C(O)C1=NN(c2c(F)c(F)cc(F)c2F)C(=O)CC1 | 0.4% |
| CC(=O)c1c(C)[nH]c(C(=O)COC(=O)CCOc2ccc(C)cc2)c1C | -5.3% |
| CN(C)S(=O)(=O)c1cccc(-c2nn(-c3ccccc3)cc2/C=C2\SC(=S)N(CC(=O)O)C2=O)c1 | 29.1% (active) |
| COc1ccc(CCNS(=O)(=O)c2ccc(Cl)s2)cc1OC | -2.69% |
| COc1ccc(C2NC(=S)NC3=C2CCc2ccccc23)cc1OC (stereo not drawn) | 19.6% (active) |
| Cc1cc(Nc2ccccc2)n(C(=O)c2ccc(N)cc2)n1 | -3.04% |
| Cc1c(-c2nn(C)c(=O)c3ccccc23)oc2ccc(F)cc2c1=O | 35.8% (active) |
| COc1ccccc1N1CC(C(=O)NCCN2C(=O)S/C(=C\c3cccnc3)C2=O)CC1=O (stereo not drawn) | 1.63% |

| SMILES | inhibition |
| --- | --- |
| COc1ccc2cc(C(=O)NCC3CCCO3)[nH]c2c1 (stereo not drawn) | -4.37% |
| CC(C)c1nc(CNC(=O)CC2C(=O)NCCN2Cc2ccoc2)cs1 (stereo not drawn) | 5.06% |
| COc1ccccc1NC(=S)NC(=O)C(C)C | -0.01% |
| O=C(NC1CCCCC1)c1ccc(-c2ccc(Cl)cc2)o1 | 0.31% |
| CC(NC(=O)c1ccc(Cl)cc1)C(=O)N1CCCCC1 (stereo not drawn) | -2.13% |
| Cc1nc2ccccc2nc1N/N=C/c1ccc(O)cc1O | -3.07% |
| CNC(=O)c1ccsc1NC(=O)c1ccc(S(=O)(=O)N2CCOCC2)cc1 | -4.29% |
| Cc1ccc(C2CC(c3cccc(NS(C)(=O)=O)c3)=NN2S(C)(=O)=O)cc1 (stereo not drawn) | -2.1% |
| Cc1c(C2=CCN(S(=O)(=O)c3ccc(Cl)cc3)CC2)c2ccccc2n1C | -48.2% |
| N#CC1=C(N)C(C#N)(C#N)[C@H](c2ccsc2)[C@H]2COCC=C12 | -0.34% |
| Cc1ccc(S(=O)(=O)N(CC(=O)Nc2cccnc2)c2ccc(Br)cc2)cc1 | 1.31% |
| CONc1nc2nonc2nc1NOC | -1.87% |
| CCOc1ccc(N2CC(C(=O)NCCN3C(=O)S/C(=C\c4cccnc4)C3=O)CC2=O)cc1 (stereo not drawn) | -4.16% |
| COc1cc(C(=O)NCc2ccc3c(c2)cc(C)n3C)cc(OC)c1OC | 26.2% (active) |
| Cc1nnsc1S(=O)(=O)Cc1ccccc1Cl | -3.79% |
| Nc1cc(N)nc(SCc2cccc(F)c2)n1 | -6.07% |
| CC(C)CNC(=O)C(=O)Nc1ccc(N(C)C)cc1 | -0.08% |
| Cc1nn(-c2ccccc2)c2c1C(c1ccc(F)cc1)C(C#N)=C(N)O2 (stereo not drawn) | -1.5% |
| Cc1ccc(C)c(S(=O)(=O)N2CCCOC2CNC(=O)C(=O)NC2CCCCC2)c1 (stereo not drawn) | -5.07% |
| Cc1ccc2c(c1)N(C(=O)CCC(=O)NCc1cccnc1)CCO2 | -2.36% |
| CCOC(=O)N1CCC(c2cc(=O)n(-c3ccccc3)[nH]2)CC1 | 55.1% (active) |
| CCN(C(=O)CSc1nc(N)cc(=O)[nH]1)C1CCS(=O)(=O)C1 (stereo not drawn) | -0.69% |
| CCC(C(=O)OC)n1cnc2scc(-c3ccc(C)cc3)c2c1=O (stereo not drawn) | 0.23% |
| CCCCCN(C(=O)CCC(=O)OCC(=O)NC1CCC(C)CC1)c1c(N)n(CCCC)c(=O)[nH]c1=O (stereo not drawn) | -1.97% |

| SMILES | inhibition |
| --- | --- |
| COC(=O)c1ccc(NC(=O)CSc2nncn2-c2cccnc2)cc1 | 6.18% |
| O=C(NC(=S)Nc1cc(C(F)(F)F)ccc1N1CCOCC1)c1ccc(-c2cccc(Cl)c2)o1 | -0.46% |
| Cc1nc(Cl)c2oc3ccccc3c2n1 | 15.3% (active) |
| COc1ccc(N2CCN(C3CC(=O)N(c4ccc5c(c4)OCCO5)C3=O)CC2)cc1 (stereo not drawn) | -4.31% |
| Cc1ccc(S(=O)(=O)NC(=O)COc2ccccc2C)cc1 | -0.01% |
| O=Cc1c(NCCc2cccc(F)c2)c2ccccc2[nH]c1=O | -4.74% |
| CCOc1ccc(S(=O)(=O)N2CCCCC2)cc1NC(=O)CN1CCCC1c1cccs1 (stereo not drawn) | -0.57% |
| O=C(NCC1CCCO1)c1cc2c([nH]c3ccccc32)c(-c2ccc(F)cc2)n1 (stereo not drawn) | 66.5% (active) |
| O=C(Nc1ccc(N2CCOCC2)cc1)c1cccc(S(=O)(=O)N2CCOCC2)c1 | -3.19% |
| CC(=O)Nc1ccc(SCC(=O)Nc2ccccc2Oc2ccccc2)cc1 | 2.48% |
| Cc1ccc(NC(=O)C(C)c2cccc(C(=O)c3ccccc3)c2)cc1 (stereo not drawn) | 1.32% |
| CC(NC(=O)c1cc(=O)[nH]c2ccccc12)c1ccc(F)cc1F (stereo not drawn) | -7% |
| CN1C(=O)c2cccc3c(N)ccc(c23)C1=O | 24% (active) |
| Oc1ccc(N=Cc2sc3ccccc3c2Cl)cc1 | 19.9% (active) |
| COc1ccc(CCNC(=S)NC(=O)/C=C/c2ccc(C)cc2)cc1OC | 0.57% |
| Cc1nn(Cc2ccccc2)c2c1C(c1ccccc1)C(C#N)=C(N)O2 (stereo not drawn) | -0.16% |
| O=c1c(F)cn(C2CCCO2)c(=O)n1Cc1ccccc1Cl (stereo not drawn) | -4.61% |
| O=C1Nc2ccccc2C12Nc1ccccc1S2 (stereo not drawn) | 21.3% (active) |
| COCCOC(=O)c1sc(=S)n(CCOC)c1N | 40.9% (active) |
| CCc1ccc(OC(C)C(=O)Nc2ccc(S(=O)(=O)Nc3cc(C)on3)cc2)cc1 (stereo not drawn) | -0.06% |
| CCCCCNC(=O)Cc1ccc(OC)cc1 | 1.91% |
| CC(C)C(NC(=O)c1ccc(Cl)cc1)C(=O)O (stereo not drawn) | 33.2% (active) |
| Cn1c(SCC(=O)Nc2nccs2)nnc1-c1cccnc1 | 0.78% |
| COc1cc(SC#N)ccc1N=Cc1c(C)[nH]n(-c2ccc(C)cc2)c1=O | 27.3% (active) |

| SMILES | inhibition |
| --- | --- |
| Cc1cc2c(cc1C)N(C(=O)CN1C(=O)c3ccccc3C1=O)C(C)(C)c1ssc(=S)c1-2 | 44.1% (active) |
| Cc1cccc(CN2CCN(Cc3cnn(-c4ccccc4F)c3)CC2CCO)n1 (stereo not drawn) | 8.78% |
| CC(C)CC(=O)NC(=S)Nc1ccc(F)cc1F | -0.18% |
| O=C(NC(=S)Nc1ccc(Cl)cc1Cl)C1CC1 | 1.69% |
| Cc1ccc(C(NC(=O)N2CCCC2)C(Cl)(Cl)Cl)cc1F (stereo not drawn) | 0.88% |
| CN(C)c1ccc(N/C=C/C(=O)C(F)(F)F)cc1 | 38.9% (active) |
| COCC(C)n1c(C)cc(C(=O)CSc2cc(C)c3ccccc3n2)c1C (stereo not drawn) | -0.49% |
| Cc1nn(C(=O)c2ccoc2C)c(N)c1-c1ccccc1 | 17.4% (active) |
| O=C(NCC1CCCO1)c1ccc2ccccc2n1 (stereo not drawn) | 0.05% |
| COc1ncnc2c1N=C1CC(C)(C)CC(N)=C1S2 | 16.7% (active) |
| CC(=O)Oc1ccc(N(C(C)=O)S(=O)(=O)c2ccc3ccccc3c2)cc1Br | -0.04% |
| COC(=O)c1noc(C)c1-c1ccnn1C(=O)c1ccc(Cl)cc1 | -7.73% |
| c1ccc2c(c1)OCCOCCOCCO2 | 0.83% |
| O=C(CN1CCCCCC1)Nc1ccc(Br)cc1Br | 129% (active) |
| COC(=O)c1cc(NC(=O)c2cc(C(C)(C)C)nn2Cc2cccc(C)c2)ccc1N1CCOCC1 | 2.9% |
| CC(C)CC(=O)N1CCC(O)(CS(=O)(=O)Cc2ccccc2)CC1 | -3.05% |
| CC[N+](C)(CC)CCC[n+]1c(-c2ccccc2)c2cc(N)ccc2c2ccc(N)cc21 | 62.4% (active) |
| COc1ccc([C@H]2CC(=O)C=C(c3ccc(CO)cc3)C2)cc1 | 1.09% |
| COC(=O)c1ccc(CN2CCCC(C(=O)Nc3cccc(-n4cnnn4)c3)C2)cc1 (stereo not drawn) | -3.14% |
| CCOC(=O)CSc1nncc2ccc(OC)c(OC)c12 | -1.97% |
| CCC(CO)Oc1cc(NC(=O)c2ccc(Cl)cc2)c2ncn(C(C)C)c2c1 (stereo not drawn) | -2.59% |
